Laboratory results taken from PubChem BioAssay (EPA / NIEHS).
Values joined by “and” are separate entries in the source; they are usually repeats but may differ in a detail not shown here. Identical values can stand only once. Some structures have more than one record in an assay (separate samples or runs), and their calls can disagree. Active and inactive are the calls of the source. The calls were made as follows: active = hit-call score of the fitted dose curve at least 0.9, where 1 is the maximum; inactive = score below 0.9.

Key:
[1] = target: Transcription factor E2F1 (Homo sapiens) (UniProt Q01094); assay: ATG_E2F_CIS: Attagene CIS-FACTORIAL HepG2 Assay for human E2F Transcription Factor 1 (AID 2282935); conditions: HepG2 Attagene cis-reporter, E2F reporter RNA transcripts; actives raise or lower the signal
In short: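 Gain or loss of reporter transcript, fitted against DMSO, reflects E2F1-driven transcription. Transiently transfected HepG2 dosed 24 h before RNA isolation. Quantified by fluorescent RT-PCR products separated by capillary electrophoresis.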

[2] = ATG_E_Box_CIS: Attagene CIS-FACTORIAL HepG2 Assay for human Enhancer Box (E-box) (AID 2282936); conditions: HepG2 E-box cis-reporter transcription, actives raise or lower the signal
In short: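 E-box-driven reporter transcripts measured in transiently transfected HepG2 after 24 h exposure: RNA reverse-transcribed, PCR-amplified, fluorescently labelled, digested and resolved by capillary electrophoresis. Gain or loss relative to DMSO.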

[3] = ATG_M_61_CIS: Attagene CIS-FACTORIAL HepG2 Assay for M61 Transcription Factor (Internal Marker) (AID 2282937); conditions: HepG2 Attagene CIS-FACTORIAL M61 internal marker reporter; actives raise or lower the signal
In short: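 Transfect HepG2 with MRTUs; dose 24 h; isolate RNA; reverse-transcribe with DNase I treatment; PCR-amplify, FAM-label and cut with HpaI for 2 h at 37 C; resolve by CE. Bidirectional fitting against DMSO.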

[4] = ATG_EGR_CIS: Attagene CIS-FACTORIAL HepG2 Assay for human Early Growth Response 1 (EGR1) (AID 2282938); conditions: HepG2 Attagene CIS-FACTORIAL EGR reporter mRNA; actives raise or lower the signal
In short: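 After a 24 h treatment of transiently transfected HepG2 cells, total RNA was reverse-transcribed and reporter sequences PCR-amplified, labelled and run on capillary electrophoresis. Reporters sit under cis-regulatory promoters sensing endogenous factors.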

[5] = ATG_M_19_CIS: Attagene CIS-FACTORIAL HepG2 Assay for M19 Transcription Factor (Internal Marker) (AID 2282939); conditions: HepG2 Attagene CIS-FACTORIAL M19 internal marker reporter; actives raise or lower the signal
In short: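 Transfect HepG2 with MRTU reporter library → dose chemical, 24 h → isolate total RNA, reverse-transcribe with oligo(dT) → PCR, 6-FAM label, HpaI cut (2 h, 37 C) → capillary electrophoresis. Bidirectional fit vs DMSO.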

[6] = ATG_ERE_CIS: Attagene CIS-FACTORIAL HepG2 Assay for Estrogen Response Element (ERE) (AID 2282940); conditions: HepG2 ERE cis-reporter, Attagene RNA transcript; actives raise or lower the signal
In short: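 Transient MRTU transfection of human HepG2; cis-element promoters; 24 h dosing; total RNA → RT (oligo dT) → PCR → 6-FAM primer extension → HpaI digest → CE fluorescence. Bidirectional fit, DMSO baseline.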

[7] = ATG_Ets_CIS: Attagene CIS-FACTORIAL HepG2 Assay for human Erythroblast Transformation Specific (ETS) (AID 2282941); conditions: HepG2 ETS cis-reporter transcription, actives raise or lower the signal
In short: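 Cis-regulated reporter mRNA induction in HepG2 (transient transfection), 24 h exposure, RT-PCR plus capillary electrophoresis detection; DMSO serves as negative control and baseline.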

[8] = target: Hepatocyte nuclear factor 3-beta (Homo sapiens) (UniProt Q9Y261); assay: ATG_FoxA2_CIS: Attagene CIS-FACTORIAL HepG2 Assay for human Forkhead box A2 (FOXA2) (AID 2282942); conditions: HepG2 cis-reporter transcription factor activity, 24 h; actives raise or lower the signal
In short: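 24 h dosing of HepG2 bearing cis-reporter constructs; mRNA readout by RT-PCR/CE fluorescence; bidirectional fit, DMSO baseline.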

[9] = ATG_FoxO_CIS: Attagene CIS-FACTORIAL HepG2 Assay for human Forkhead box O (FoxO) (AID 2282943); conditions: HepG2 Attagene cis-reporter, FoxO element, mRNA; actives raise or lower the signal
In short: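 Endogenous transcription factor activity read from multiplexed cis-promoter reporter transcripts in transiently transfected HepG2, 24 h after dosing. Reporter RNA measured via RT-PCR plus capillary electrophoresis of FAM-labeled products; gain or loss relative to DMSO.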

[10] = ATG_GATA_CIS: Attagene CIS-FACTORIAL HepG2 Assay for human GATA Binding Protein (AID 2282944); conditions: HepG2 GATA cis-element reporter, Attagene multiplex mRNA; actives raise or lower the signal
In short: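 Transient MRTU transfection, HepG2, 24 h compound exposure. Total RNA → oligo(dT) RT → PCR → 6-FAM primer extension → HpaI cut → CE. Bidirectional fit vs DMSO.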

[11] = ATG_GLI_CIS: Attagene CIS-FACTORIAL HepG2 Assay for human Zinc Finger Protein GLI1 (AID 2282945); conditions: HepG2, Attagene cis-factorial reporter mRNA, GLI element; actives raise or lower the signal
In short: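 Bidirectional curve fits relative to DMSO, using reporter mRNA levels from RT-PCR plus capillary electrophoresis. Cells were HepG2 transiently carrying cis-regulated reporter constructs, harvested 24 h after dosing.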

[12] = target: Bile acid receptor (Homo sapiens) (UniProt Q96RI1); assay: ATG_IR1_CIS: Attagene CIS-FACTORIAL HepG2 Assay for human Nuclear Receptor Subfamily 1 Group H Member 4 (NR1H4), IR1 submotif (AID 2282946); conditions: IR1 reporter transcription, actives raise or lower the signal
In short: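 HepG2 cells transiently transfected with multiplexed cis-element reporter units read endogenous transcription factor activity. After 24 h compound exposure, reporter mRNA was quantified by RT-PCR, fluorescent labelling, HpaI digestion and capillary electrophoresis; bidirectional fitting versus DMSO baseline.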

[13] = ATG_GRE_CIS: Attagene CIS-FACTORIAL HepG2 Assay for human Glucocorticoid Response Elements (GRE) (AID 2282947); conditions: HepG2 GRE cis-reporter, Attagene multiplex mRNA; actives raise or lower the signal
In short: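 Reporter transcripts read by RT-PCR with capillary electrophoresis fluorescence after a 24 h chemical exposure of HepG2 cells transiently transfected with multiple cis-element reporter units. Gain or loss fitted against DMSO.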

[14] = ATG_ISRE_CIS: Attagene CIS-FACTORIAL HepG2 Assay for human Interferon Regulatory Factor 1 (IRF1) binding to an Interferon-Stimulated Response Element (ISRE) (AID 2282948); conditions: HepG2 ISRE cis-reporter (Attagene), mRNA transcription readout; actives raise or lower the signal
In short: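 Multiplexed mRNA reporter readout in human liver HepG2 cells: cis-element-driven reporters transfected, compound added for 24 h, transcripts amplified, fluorescently labelled and sized by capillary electrophoresis; curve fitting bidirectional against DMSO.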

[15] = ATG_M_32_CIS: Attagene CIS-FACTORIAL HepG2 Assay for M32 Transcription Factor (Internal Marker) (AID 2282949); conditions: HepG2 Attagene cis-factorial M32 reporter, mRNA; actives raise or lower the signal;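 also: background control marker of the multiplexed CIS panel rather than a real target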
In short: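 HepG2 transfectants (cis-regulated reporter transcription units) dosed 24 h. Reporter mRNA by RT-PCR plus CE, analysed as gain or loss relative to DMSO.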

[16] = ATG_M_06_CIS: Attagene CIS-FACTORIAL HepG2 Assay for M06 Transcription Factor (Internal Marker) (AID 2282950); conditions: HepG2 Attagene CIS-FACTORIAL M06 internal marker reporter; actives raise or lower the signal
In short: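 Read-out is fluorescence of labelled reporter cDNA fragments resolved by capillary electrophoresis after RT-PCR. Cells: HepG2 carrying transfected cis-promoter reporter units, treated 24 h. Gain or loss of signal fitted relative to DMSO.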

[17] = target: Hypoxia-inducible factor 1-alpha (Homo sapiens) (UniProt Q16665); assay: ATG_HIF1a_CIS: Attagene CIS-FACTORIAL HepG2 Assay for human Hypoxia Inducible Factor 1 (HIF1A) (AID 2282951); conditions: HepG2 Attagene cis-factorial HIF1a reporter transcription; actives raise or lower the signal
In short: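 After 24 h chemical exposure of reporter-transfected HepG2 cells, reporter cDNA was PCR-amplified, labelled by 6-FAM primer extension (2 min 95 C, 20 s 68 C, 10 min 72 C), HpaI-cut (2 h, 37 C) and analysed by CE.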

[18] = target: Hepatocyte nuclear factor 6 (Homo sapiens) (UniProt Q9UBC0); assay: ATG_HNF6_CIS: Attagene CIS-FACTORIAL HepG2 Assay for human Hepatocyte Nuclear Factor 6 (HNF6) (AID 2282952); conditions: HepG2 Attagene cis-factorial HNF6 reporter transcription; actives raise or lower the signal
In short: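 Using cis-element reporters in HepG2 liver cells, the assay tracks endogenous factor-driven transcription 24 h post-dosing. Signal comes from 6-FAM-labelled, HpaI-digested RT-PCR fragments, with gain or loss scored against DMSO.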

[19] = ATG_MRE_CIS: Attagene CIS-FACTORIAL HepG2 Assay for human Metal Responsive Element (MRE) (AID 2282954); conditions: HepG2 MRE cis-reporter transcription, Attagene multiplex; actives raise or lower the signal
In short: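 Endogenous MRE-dependent transcription read as reporter mRNA in transiently transfected human HepG2 cells at 24 h. RNA reverse-transcribed, PCR-amplified, labelled and resolved by capillary electrophoresis; gain or loss relative to DMSO.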

[20] = target: Heat shock factor protein 1 (Homo sapiens) (UniProt Q00613); assay: ATG_HSE_CIS: Attagene CIS-FACTORIAL HepG2 Assay for human Heat Shock Transcription Factor 1 (HSE) (AID 2282953); conditions: HepG2 HSE cis-reporter, Attagene RNA transcription; actives raise or lower the signal
In short: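 HepG2, transient MRTU transfection, cis-promoter reporters (endogenous TF activity). 24 h compound. RNA → oligo(dT) RT → PCR → 6-FAM primer extension → HpaI cut → CE. Bidirectional fit vs DMSO.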

Chain of Hypoxia-inducible factor 1-alpha (Homo sapiens) (Q16665 whole entry, looked up): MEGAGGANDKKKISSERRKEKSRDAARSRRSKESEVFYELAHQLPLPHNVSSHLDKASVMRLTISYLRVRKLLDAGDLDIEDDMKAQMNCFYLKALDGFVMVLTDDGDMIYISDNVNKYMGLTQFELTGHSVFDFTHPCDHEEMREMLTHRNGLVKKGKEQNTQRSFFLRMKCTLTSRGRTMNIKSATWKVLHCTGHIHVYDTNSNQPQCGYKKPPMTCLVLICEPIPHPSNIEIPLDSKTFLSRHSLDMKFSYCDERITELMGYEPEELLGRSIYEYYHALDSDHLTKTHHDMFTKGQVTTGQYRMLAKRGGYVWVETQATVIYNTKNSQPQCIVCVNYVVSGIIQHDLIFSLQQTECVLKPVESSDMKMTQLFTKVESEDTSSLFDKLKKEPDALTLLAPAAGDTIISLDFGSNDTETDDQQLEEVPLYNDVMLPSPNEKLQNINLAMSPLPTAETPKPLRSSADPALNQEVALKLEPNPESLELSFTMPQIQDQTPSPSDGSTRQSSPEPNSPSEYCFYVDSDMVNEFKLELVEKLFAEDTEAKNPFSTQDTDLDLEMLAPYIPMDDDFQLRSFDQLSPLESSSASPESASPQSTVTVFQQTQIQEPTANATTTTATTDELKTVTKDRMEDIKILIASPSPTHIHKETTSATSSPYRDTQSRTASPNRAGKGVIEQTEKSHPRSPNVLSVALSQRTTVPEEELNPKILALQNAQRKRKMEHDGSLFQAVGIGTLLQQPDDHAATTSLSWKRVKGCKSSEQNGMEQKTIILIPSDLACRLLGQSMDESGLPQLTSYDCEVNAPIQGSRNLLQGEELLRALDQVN
Chain of Transcription factor E2F1 (Homo sapiens) (Q01094 whole entry, looked up): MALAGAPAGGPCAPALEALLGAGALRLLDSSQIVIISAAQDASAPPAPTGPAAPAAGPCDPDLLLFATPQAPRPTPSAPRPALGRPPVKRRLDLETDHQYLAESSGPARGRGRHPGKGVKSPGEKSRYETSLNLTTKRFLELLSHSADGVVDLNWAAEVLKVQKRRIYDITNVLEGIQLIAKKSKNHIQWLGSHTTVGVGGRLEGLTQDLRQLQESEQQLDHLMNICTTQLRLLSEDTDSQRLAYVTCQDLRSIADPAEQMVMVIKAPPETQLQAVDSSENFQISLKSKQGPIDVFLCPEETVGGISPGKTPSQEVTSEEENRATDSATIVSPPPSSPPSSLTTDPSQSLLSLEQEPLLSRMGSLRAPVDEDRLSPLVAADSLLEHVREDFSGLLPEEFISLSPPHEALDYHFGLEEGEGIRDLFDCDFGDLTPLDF
Chain of Heat shock factor protein 1 (Homo sapiens) (Q00613 whole entry, looked up): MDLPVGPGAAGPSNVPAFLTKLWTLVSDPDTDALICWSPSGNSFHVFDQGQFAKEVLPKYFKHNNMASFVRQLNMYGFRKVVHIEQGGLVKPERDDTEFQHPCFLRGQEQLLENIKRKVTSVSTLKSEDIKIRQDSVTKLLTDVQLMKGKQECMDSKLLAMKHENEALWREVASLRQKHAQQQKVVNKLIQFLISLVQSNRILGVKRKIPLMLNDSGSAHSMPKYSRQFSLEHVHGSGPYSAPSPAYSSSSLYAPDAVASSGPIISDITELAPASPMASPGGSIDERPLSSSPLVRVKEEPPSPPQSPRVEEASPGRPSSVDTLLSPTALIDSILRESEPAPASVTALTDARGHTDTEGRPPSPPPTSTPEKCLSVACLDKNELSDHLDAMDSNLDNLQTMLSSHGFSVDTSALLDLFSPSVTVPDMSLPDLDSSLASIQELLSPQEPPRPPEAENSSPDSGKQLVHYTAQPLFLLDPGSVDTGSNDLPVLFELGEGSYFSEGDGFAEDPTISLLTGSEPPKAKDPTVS
Chain of Hepatocyte nuclear factor 6 (Homo sapiens) (Q9UBC0 whole entry, looked up, the tested form may be a part): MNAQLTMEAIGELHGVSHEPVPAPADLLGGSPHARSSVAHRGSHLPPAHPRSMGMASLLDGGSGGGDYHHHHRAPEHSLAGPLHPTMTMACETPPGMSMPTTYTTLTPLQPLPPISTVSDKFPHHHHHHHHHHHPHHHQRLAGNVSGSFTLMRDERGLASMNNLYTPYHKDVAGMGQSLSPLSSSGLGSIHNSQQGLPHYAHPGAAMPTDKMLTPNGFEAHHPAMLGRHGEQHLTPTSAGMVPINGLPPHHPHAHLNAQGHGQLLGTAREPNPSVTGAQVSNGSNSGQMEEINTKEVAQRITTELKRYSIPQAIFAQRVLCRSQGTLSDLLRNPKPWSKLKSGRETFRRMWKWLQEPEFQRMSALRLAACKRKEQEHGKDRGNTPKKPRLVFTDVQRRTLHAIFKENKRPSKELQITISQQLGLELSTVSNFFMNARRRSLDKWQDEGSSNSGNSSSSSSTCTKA
Chain of Bile acid receptor (Homo sapiens) (Q96RI1 whole entry, looked up): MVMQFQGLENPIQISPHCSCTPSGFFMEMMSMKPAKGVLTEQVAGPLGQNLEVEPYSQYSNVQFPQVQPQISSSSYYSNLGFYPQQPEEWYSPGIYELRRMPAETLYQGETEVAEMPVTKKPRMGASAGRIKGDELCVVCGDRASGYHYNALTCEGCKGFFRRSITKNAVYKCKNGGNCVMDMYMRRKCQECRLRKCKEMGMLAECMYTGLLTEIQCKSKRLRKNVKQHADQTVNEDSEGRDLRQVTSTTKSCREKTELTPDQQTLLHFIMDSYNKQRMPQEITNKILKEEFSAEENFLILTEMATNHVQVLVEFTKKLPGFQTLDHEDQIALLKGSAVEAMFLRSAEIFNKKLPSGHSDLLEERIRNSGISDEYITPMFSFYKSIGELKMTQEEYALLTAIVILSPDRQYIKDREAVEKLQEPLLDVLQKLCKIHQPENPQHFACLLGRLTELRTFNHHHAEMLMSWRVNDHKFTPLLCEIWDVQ
Chain of Hepatocyte nuclear factor 3-beta (Homo sapiens) (Q9Y261 whole entry, looked up): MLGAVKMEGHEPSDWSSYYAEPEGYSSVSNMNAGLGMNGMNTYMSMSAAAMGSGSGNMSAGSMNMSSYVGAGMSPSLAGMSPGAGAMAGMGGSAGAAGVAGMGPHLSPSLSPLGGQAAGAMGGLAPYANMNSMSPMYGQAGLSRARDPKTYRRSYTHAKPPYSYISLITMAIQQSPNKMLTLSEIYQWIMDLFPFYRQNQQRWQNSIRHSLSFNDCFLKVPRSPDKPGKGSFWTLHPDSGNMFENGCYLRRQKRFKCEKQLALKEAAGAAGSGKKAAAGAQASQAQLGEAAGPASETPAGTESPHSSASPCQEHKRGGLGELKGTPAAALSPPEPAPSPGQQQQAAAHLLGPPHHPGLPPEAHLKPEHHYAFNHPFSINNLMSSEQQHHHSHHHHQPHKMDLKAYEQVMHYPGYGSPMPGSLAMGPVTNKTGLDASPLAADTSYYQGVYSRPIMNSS

CCCCC(CC)COP(=O)(O)OCC(CC)CCCC (configuration not stated)
outcome [1]: inactive
outcome [2]: inactive
outcome [3]: inactive
outcome [4]: inactive
outcome [5]: inactive
outcome [6]: inactive
outcome [7]: inactive
outcome [8]: inactive
outcome [9]: inactive
outcome [10]: inactive
outcome [11]: inactive
outcome [12]: inactive
outcome [13]: inactive
outcome [14]: inactive
outcome [15]: inactive
outcome [16]: inactive
outcome [17]: inactive
outcome [18]: inactive
outcome [19]: inactive

c1ccc(-c2ccccc2-c2ccccc2)cc1
outcome [1]: inactive
outcome [2]: inactive
outcome [3]: inactive
outcome [4]: inactive
outcome [5]: inactive
AC50 [6]: 3.47 µM (active)
outcome [7]: inactive
outcome [8]: inactive
outcome [9]: inactive
outcome [10]: inactive
outcome [11]: inactive
AC50 [12]: 27.1 µM (active)
outcome [13]: inactive
AC50 [14]: 100 µM (active)
outcome [15]: inactive
outcome [17]: inactive
outcome [18]: inactive
outcome [20]: inactive
outcome [19]: inactive

Nc1ccc([N+](=O)[O-])cc1O
outcome [1]: inactive
outcome [2]: inactive
outcome [3]: inactive
outcome [4]: inactive
outcome [5]: inactive
outcome [6]: inactive
outcome [7]: inactive
outcome [8]: inactive
outcome [9]: inactive
outcome [10]: inactive
outcome [11]: inactive
outcome [12]: inactive
outcome [13]: inactive
outcome [14]: inactive
outcome [15]: inactive
outcome [16]: inactive
outcome [18]: inactive
outcome [19]: inactive

CCc1ccc(C(c2ccc(CC)cc2)C(Cl)Cl)cc1
outcome [1]: inactive
outcome [2]: inactive
outcome [3]: inactive
outcome [4]: inactive
outcome [5]: inactive
AC50 [6]: 40.1 µM (active)
outcome [7]: inactive
outcome [8]: inactive
outcome [9]: inactive
outcome [10]: inactive
outcome [11]: inactive
outcome [12]: inactive
outcome [13]: inactive
outcome [14]: inactive
outcome [15]: inactive
outcome [16]: inactive
outcome [17]: inactive
outcome [18]: inactive
outcome [20]: inactive
outcome [19]: inactive

FC(F)(Br)C(F)(F)C(F)(F)C(F)(F)C(F)(F)C(F)(F)Br
outcome [1]: inactive
outcome [2]: inactive
outcome [4]: inactive
outcome [5]: inactive
AC50 [6]: 8.15 µM (active)
outcome [7]: inactive
outcome [8]: inactive
outcome [9]: inactive
outcome [10]: inactive
outcome [11]: inactive
outcome [12]: inactive
outcome [13]: inactive
outcome [14]: inactive
outcome [15]: inactive
outcome [16]: inactive
outcome [17]: inactive
outcome [18]: inactive
outcome [20]: inactive
outcome [19]: inactive

Nc1ccc(Oc2cccc(Oc3ccc(N)cc3)c2)cc1
AC50 [1]: 33.4 µM (active)
AC50 [2]: 179 µM (active)
outcome [3]: inactive
AC50 [4]: 26.2 µM (active)
AC50 [5]: 51.5 µM (active)
outcome [6]: inactive
AC50 [7]: 112 µM (active)
outcome [8]: inactive
AC50 [9]: 163 µM (active)
AC50 [10]: 135 µM (active)
AC50 [11]: 178 µM (active)
AC50 [12]: 24.6 µM (active)
AC50 [13]: 181 µM (active)
AC50 [14]: 24.7 µM (active)
AC50 [15]: 137 µM (active)
AC50 [17]: 26.9 µM (active)
outcome [18]: inactive
AC50 [19]: 64.6 µM (active)

O=S(=O)(O)C(F)(F)C(F)(F)C(F)(F)C(F)(F)C(F)(F)C(F)(F)C(F)(F)F
outcome [1]: inactive
outcome [2]: inactive
outcome [3]: inactive
outcome [4]: inactive
outcome [5]: inactive
AC50 [6]: 48.4 µM (active) and 69.9 µM (active)
outcome [7]: inactive
outcome [8]: inactive
outcome [9]: inactive
outcome [10]: inactive
outcome [11]: inactive
outcome [12]: inactive
outcome [13]: inactive
outcome [14]: inactive
AC50 [15]: 149 µM (active)
outcome [15]: inactive
AC50 [18]: 157 µM (active)
outcome [18]: inactive
outcome [19]: inactive
